Measurements reported in PubChem BioAssay (NCATS).
Results filed as inconclusive are left out. Where a call stands in place of a potency, no number is given. Activity calls are given as the source filed them. Unless noted, calls follow the shape of the dose curve; as a rule, active = well fitted inhibition curve with a large enough effect in the repeat runs; inconclusive = weak or mixed curves; inactive = flat fitted curve, though single readings scatter.

Test system: not listed separately
Assay: A High-Content qHTS Against Drug Library for the Identification of Small Molecules that Inhibit DYT1 Early Onset Primary Dystonia-Associated Cell Pathology (AID 1645839; calls by dose curve)
Conditions: HEK293 Flp-In EGFP-delE TorsinA, punctate imaging, 48 h; series mostly up to 46.1 µM
Procedure, shortened: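 Readout: %pathology, the punctate EGFP-TorsinA distribution from imaging, as the primary channel and cell count as the toxicity counterscreen. HEK293 Flp-In cells expressing delE TorsinA were induced with tetracycline and treated with compound for 48 h.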

With N#Cc1nn(-c2c(Cl)cc(C(F)(F)F)cc2Cl)c(N)c1S(=O)C(F)(F)F (stereo not given) as the molecule, how does the outcome read?
Its outcome is “inactive”.

For O=C(N[C@H]1N=C(c2ccccc2F)c2cccc3c2N(CC3)C1=O)c1cc2ccccc2[nH]1, which outcome is on record?
The outcome was “inactive”.

Which outcome does the source give for CCOP(=S)(OCC)O/N=C(\C#N)c1ccccc1 here?
Its outcome is “inactive”.

Which outcome does the source give for CCN(CC)C(C)C(=O)c1ccccc1 (stereo not given) here?
The outcome was “inactive”.

For C[C@]12CC[C@H]3[C@@H](CCC4=CC(=O)CC[C@@H]43)[C@@H]1CC[C@@H]2O, which outcome is on record?
Its outcome is “inactive”.

With CCN(Cc1ccc(Cl)nc1)/C(=C/[N+](=O)[O-])NC as the molecule, how does the outcome read?
The outcome was “inactive”.

For CCc1ccc(C2CCNCC2)cc1, which outcome is on record?
The outcome was “inactive”.

Which outcome does the source give for COc1ccc2[nH]cc(CCN(C(C)C)C(C)C)c2c1 here?
Its outcome is “inactive”.

Which outcome does the source give for CC[C@H]1C[C@@H]2C[C@H]3c4[nH]c5ccc(OC)cc5c4CCN(C2)[C@@H]13 here?
Its outcome is “inactive”.

With C[C@]12CC[C@H]3[C@@H](CC=C4C[C@@H](O)CC[C@@]43C)[C@@H]1CC[C@@H]2O as the molecule, how does the outcome read?
The outcome was “inactive”.

Which outcome does the source give for CCC(=O)OC1(c2ccccc2)CCN(C)CC1 here?
Its outcome is “inactive”.

For Cc1cccc(Cc2cnc[nH]2)c1C, which outcome is on record?
Its outcome is “inactive”.

For CN(C)CCc1c[nH]c2ccc(O)cc12, which outcome is on record?
The outcome was “inactive”.

For O=C(CCCCl)c1ccc(F)cc1, which outcome is on record?
The outcome was “inactive”.

Which outcome does the source give for CN1CCC(N(Cc2ccccc2)c2ccccc2)CC1 here?
Its outcome is “inactive”.

For CCOC(=O)C(c1c(O)c2ccccc2oc1=O)c1c(O)c2ccccc2oc1=O, which outcome is on record?
Its outcome is “inactive”.

With ClC1=C(Cl)C2(Cl)C(CBr)CC1(Cl)C2(Cl)Cl (stereo not given) as the molecule, how does the outcome read?
Its outcome is “inactive”.

Which outcome does the source give for Sc1ccccc1Cl here?
Its outcome is “inactive”.

Target: Cytochrome P450 2D6 (Homo sapiens) (UniProt P10635)
Sequence (P10635 whole entry, looked up): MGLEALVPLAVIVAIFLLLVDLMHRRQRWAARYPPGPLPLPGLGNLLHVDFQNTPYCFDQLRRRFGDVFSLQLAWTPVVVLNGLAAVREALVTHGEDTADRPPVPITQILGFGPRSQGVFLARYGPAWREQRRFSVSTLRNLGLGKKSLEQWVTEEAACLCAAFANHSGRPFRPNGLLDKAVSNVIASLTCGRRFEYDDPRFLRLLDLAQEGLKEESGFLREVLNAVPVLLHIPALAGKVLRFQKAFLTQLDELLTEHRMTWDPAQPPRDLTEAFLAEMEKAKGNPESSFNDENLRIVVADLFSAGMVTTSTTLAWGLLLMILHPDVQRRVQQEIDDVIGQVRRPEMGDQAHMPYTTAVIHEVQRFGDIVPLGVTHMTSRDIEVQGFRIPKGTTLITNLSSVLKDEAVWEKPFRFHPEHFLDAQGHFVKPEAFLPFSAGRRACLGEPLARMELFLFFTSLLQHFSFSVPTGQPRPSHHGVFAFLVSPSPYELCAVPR
Assay: Cytochrome P450 family 2 subfamily D member 6 (CYP2D6) small molecule antagonists: luciferase biochemical (cell-free) qHTS assay (AID 1645840); also: nearly all actives have a fitted effect of over 55% in size; also: potency is read from the fitted curve at half-maximal effect
Conditions: P450-Glo CYP2D6 enzyme, luciferin luminescence, 1 h; series mostly up to 57.4 µM
Procedure, shortened: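 P450-Glo luminescent screen: recombinant CYP2D6 enzyme–proluciferin substrate mix preincubated with compound 10 min at room temperature, then NADPH regeneration added for 1 h at room temperature. Detection reagent added for 20 min; luciferin light read as relative luminescence units.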

Which Potency does the source give for ClCc1cccc(Cl)c1 here?
The Potency was 20.4 µM (active).

Which Potency does the source give for CN1C[C@@H](NS(=O)(=O)N(C)C)C[C@@H]2c3cccc4c3c(cn4C)C[C@H]21 here?
The Potency was 2.19 µM (active).

With C#C[C@]1(O)CC[C@H]2[C@@H]3CCC4=CC(=O)CCC4=C3C=C[C@@]21CC as the molecule, how does the Potency read?
The Potency was 0.977 µM (active).

For CNC(=O)Oc1cccc2ccccc12, which Potency is on record?
Its Potency is “inactive”.

For CCCOC(=O)Cc1ccc(OCC(=O)N(CC)CC)c(OC)c1, which Potency is on record?
The Potency was “inactive”.

Which Potency does the source give for CN(C)CCc1c[nH]c2cccc(O)c12 here?
The Potency was 12.5 µM (active).

With NC1(c2ccccc2)CCCCC1 as the molecule, how does the Potency read?
Its Potency is 28 µM (active).

For CC(C)=CCN1CC[C@@]2(C)c3cc(O)ccc3C[C@@H]1[C@@H]2C, which Potency is on record?
The Potency was 0.176 µM (active).

With Oc1c(Br)cc(Br)cc1Br as the molecule, how does the Potency read?
The Potency was “inactive”.

For COc1cc(C[C@@H](C)N)c(OC)cc1Br, which Potency is on record?
The Potency was 25.9 µM (active).

Which Potency does the source give for C[C@@H]1CN(C2CCC(C#N)(c3ccc(F)cc3)CC2)CC[C@]1(C(=O)O)c1ccccc1 (stereo not given in full) here?
The Potency was 0.049 µM (active).

Which Potency does the source give for CCCC[N+]1(C)[C@@H]2CC(OC(=O)[C@H](CO)c3ccccc3)C[C@H]1[C@@H]1O[C@@H]12 (stereo not given in full) here?
The Potency was 2.75 µM (active).

With CC1N=C(N)OC1c1ccccc1 (stereo not given) as the molecule, how does the Potency read?
Its Potency is 4.92 µM (active).

Which Potency does the source give for CN(C)C(=O)Oc1cc(OC(=O)N(C)C)cc(C(O)CNC(C)(C)C)c1 (stereo not given) here?
Its Potency is 8.71 µM (active).

With CCOC(C(=O)OCCN(C)C)(c1ccccc1)c1ccccc1 as the molecule, how does the Potency read?
Its Potency is 1.38 µM (active).

With O=C(NC(=O)c1c(F)cccc1F)Nc1cc(Cl)c(OC(F)(F)C(F)C(F)(F)F)cc1Cl (stereo not given) as the molecule, how does the Potency read?
Its Potency is “inactive”.

Which Potency does the source give for C[N+]1(CCC(C(N)=O)(c2ccccc2)c2ccccc2)CCCCC1 here?
The Potency was 15.5 µM (active).

With c1cc2c(c(N3CCNCC3)c1)OCCO2 as the molecule, how does the Potency read?
The Potency was “inactive”.

For CCCCC1C(=O)NC(=O)N(C2CCCCC2)C1=O (stereo not given), which Potency is on record?
The Potency was “inactive”.

Which Potency does the source give for CN1CCc2cc(Cl)c(O)cc2[C@H]2c3ccccc3CC[C@@H]21 here?
The Potency was 0.001 µM (active).

Which Potency does the source give for N#Cc1nn(-c2c(Cl)cc(C(F)(F)F)cc2Cl)c(N)c1S(=O)C(F)(F)F (stereo not given) here?
The Potency was 3.89 µM (active).

Which Potency does the source give for O=C(N[C@H]1N=C(c2ccccc2F)c2cccc3c2N(CC3)C1=O)c1cc2ccccc2[nH]1 here?
Its Potency is “inactive”.

For CCOP(=S)(OCC)O/N=C(\C#N)c1ccccc1, which Potency is on record?
Its Potency is 13.8 µM (active).

With CCN(CC)C(C)C(=O)c1ccccc1 (stereo not given) as the molecule, how does the Potency read?
The Potency was “inactive”.

With C[C@]12CC[C@H]3[C@@H](CCC4=CC(=O)CC[C@@H]43)[C@@H]1CC[C@@H]2O as the molecule, how does the Potency read?
Its Potency is “inactive”.

For CCN(Cc1ccc(Cl)nc1)/C(=C/[N+](=O)[O-])NC, which Potency is on record?
Its Potency is “inactive”.

With CCc1ccc(C2CCNCC2)cc1 as the molecule, how does the Potency read?
Its Potency is 0.347 µM (active).

With COc1ccc2[nH]cc(CCN(C(C)C)C(C)C)c2c1 as the molecule, how does the Potency read?
The Potency was 3.25 µM (active).

With CC[C@H]1C[C@@H]2C[C@H]3c4[nH]c5ccc(OC)cc5c4CCN(C2)[C@@H]13 as the molecule, how does the Potency read?
Its Potency is 0.278 µM (active).

Which Potency does the source give for C[C@]12CC[C@H]3[C@@H](CC=C4C[C@@H](O)CC[C@@]43C)[C@@H]1CC[C@@H]2O here?
Its Potency is “inactive”.

Which Potency does the source give for CCC(=O)OC1(c2ccccc2)CCN(C)CC1 here?
The Potency was 37.5 µM (active).

For Cc1cccc(Cc2cnc[nH]2)c1C, which Potency is on record?
The Potency was 0.871 µM (active).
